The values below come from PubChem BioAssay (NCI).

The panel holds about 79,000 compounds, 15% with a hit somewhere; the sample as a whole holds those more often. A number with no mark means an inactive call. Activity calls are given as the source filed them. Cut-off read from the data, not from the text of the source: active = growth inhibition above about 70%; inactive = the rest.

A short description of test [1]: NCI Yeast Anticancer Drug Screen. Data for the rad50 strain (AID 155).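 Note: 0% = growth of vehicle-only cultures of the same strain.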 The conditions noted are these: S. cerevisiae rad50 strain growth inhibition, stronger effect = higher value. In short, it runs like this: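 A DNA repair-deficient yeast mutant serves as the test organism; compound-induced growth inhibition is calculated against vehicle-treated cells.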
Test [2] in a line: NCI Yeast Anticancer Drug Screen. Data for the mec2-1 strain (AID 157). The conditions noted are these: S. cerevisiae mec2-1 strain, stronger effect = higher value. In short, it runs like this: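 Growth inhibition is read against vehicle-treated controls after compound exposure of the mec2-1 yeast strain, which is defective in DNA damage repair or cell cycle control.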
Test [3] can be described thus: NCI Yeast Anticancer Drug Screen. Data for the sgs1 mgt1 strain (AID 161).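 Note: 0% = growth of cultures given vehicle only.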 Conditions: S. cerevisiae sgs1 mgt1 strain, stronger effect = higher value. In short, it runs like this:
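Growth of a repair-deficient yeast mutant was monitored after compound treatment and expressed as inhibition relative to vehicle-treated cultures.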

Test [4] can be described thus: NCI Yeast Anticancer Drug Screen. Data for the cln2 rad14 strain (AID 165).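 Note: 0% = growth equal to vehicle treated cultures.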 The conditions noted are these: S. cerevisiae cln2 rad14 strain, stronger effect = higher value. In short, it runs like this:
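Growth inhibition, relative to vehicle-treated controls, is the read-out. The test organism is a yeast strain with defined genetic alterations, cln2 rad14.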

The nature of test [5]: NCI Yeast Anticancer Drug Screen. Data for the bub3 strain (AID 167). Conditions: S. cerevisiae bub3 mutant strain, stronger effect = higher value. In short, it runs like this:
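Inhibition values come from growth of compound-treated mutant yeast normalised to vehicle-treated controls.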

A short description of test [6]: NCI Yeast Anticancer Drug Screen. Data for the mlh1 rad18 strain (AID 175). Conditions: S. cerevisiae mlh1 rad18 strain growth inhibition, stronger effect = higher value. In short, it runs like this: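 Cells of a genetically altered yeast strain, deficient in DNA damage repair, were treated with compound. Their growth was then compared with that of vehicle-treated cultures to give inhibition.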

The mark [7] stands for this setting: at 5.0 µM (retest, dose inferred, filed as 0.5).
Where [8] appears, read: at 50.0 µM (retest, dose inferred, filed as 5.0).

In the case of `C[n+]1c(-c2ccc(/C=N/NC(=O)c3ccc(C(=O)N/N=C/c4ccc(-c5cn6ccccc6[n+]5C)cc4)nc3)cc2)cn2ccccc21`, the growth inhibition in test [1] (setting [7]) was 35%; in test [1] (setting [8]) it was 99% (active); in test [1] (at 50.0 µM), 99.2% (active); in test [2] (setting [7]) it was 14%; in test [2] (setting [8]) it was 99% (active); in test [2] (at 50.0 µM), 98.8% (active). Also, the growth inhibition was 35% in test [3] (setting [7]); 99% (active) in test [3] (setting [8]); 98.8% (active) in test [3] (at 50.0 µM); 34% in test [4] (setting [7]); 99% (active) in test [4] (setting [8]); 99% (active) in test [4] (at 50.0 µM). For the same compound, the growth inhibition is 24% in test [5] (setting [7]); 99% (active) in test [5] (setting [8]); 98.9% (active) in test [5] (at 50.0 µM); 50% in test [6] (setting [7]); 99% (active) in test [6] (setting [8]); 99.1% (active) in test [6] (at 50.0 µM).

Take `Cc1ccc(C(=O)CC(O)(C(F)(F)F)C(F)(F)F)cc1[N+](=O)[O-]`: the growth inhibition in test [1] (setting [7]) was 17%; in test [1] (setting [8]) it was 95% (active); in test [1] (at 50.0 µM) it was 88.9% (active); in test [2] (setting [7]), -17%; in test [2] (setting [8]) it was 97% (active); in test [2] (at 50.0 µM), 90% (active). The growth inhibition in test [3] (setting [7]) is 3%; in test [3] (setting [8]) it was 45%; in test [3] (at 50.0 µM), 92.2% (active); in test [4] (setting [7]), 25%; in test [4] (setting [8]), 94% (active); in test [4] (at 50.0 µM), 89.5% (active). For the same compound, the growth inhibition in test [5] (setting [7]) is 5%; in test [5] (setting [8]), 96% (active); in test [5] (at 50.0 µM), 90.5% (active); in test [6] (setting [7]), 9%; in test [6] (setting [8]), 97% (active); in test [6] (at 50.0 µM), 87.4% (active).

For `C/C(=N\NC(=S)N1CC(C)OC(C)C1)c1ncccn1` (stereo not given), the growth inhibition is 53% in test [1] (setting [7]); 81% (active) in test [1] (setting [8]); 99.5% (active) in test [1] (at 50.0 µM); 43% in test [2] (setting [7]); 100% (active) in test [2] (setting [8]); 99.4% (active) in test [2] (at 50.0 µM). In addition, the growth inhibition was 52% in test [3] (setting [7]); 100% (active) in test [3] (setting [8]); 99.5% (active) in test [3] (at 50.0 µM); 52% in test [4] (setting [7]); 99% (active) in test [4] (setting [8]); 99.2% (active) in test [4] (at 50.0 µM). The growth inhibition is 44% in test [5] (setting [7]); 99% (active) in test [5] (setting [8]); 99.3% (active) in test [5] (at 50.0 µM); 80% (active) in test [6] (setting [7]); 99% (active) in test [6] (setting [8]); 99.3% (active) in test [6] (at 50.0 µM).

Regarding `O=C(Nc1ccc(Cl)cc1)OCC1C2C=CC(C2)C1CO` (stereo not given), the growth inhibition in test [1] (setting [7]) is 6%; in test [1] (setting [8]) it was 95% (active); in test [1] (at 50.0 µM), 86.8% (active); in test [2] (setting [7]), -1%; in test [2] (setting [8]) it was 97% (active); in test [2] (at 50.0 µM), 75.7% (active). For the same compound, the growth inhibition in test [3] (setting [7]) is 2%; in test [3] (setting [8]) it was 97% (active); in test [3] (at 50.0 µM), 98.4% (active); in test [4] (setting [7]), 2%; in test [4] (setting [8]), 89% (active); in test [4] (at 50.0 µM), 66.5%. Besides, the growth inhibition in test [5] (setting [7]) is -3%; in test [5] (setting [8]), 92% (active); in test [5] (at 50.0 µM) it was 92.9% (active); in test [6] (setting [7]) it was 5%; in test [6] (setting [8]), 97% (active); in test [6] (at 50.0 µM) it was 77.8% (active).

For the compound `CN(C)C1=C(Cl)C(=O)c2ccccc2C1=O`, the growth inhibition in test [1] (setting [7]) is 12%; in test [1] (setting [8]), 93% (active); in test [1] (at 50.0 µM), 47.7%; in test [2] (setting [7]), 14%; in test [2] (setting [8]), 87% (active); in test [2] (at 50.0 µM), 45.6%. In addition, the growth inhibition in test [3] (setting [7]) was 14%; in test [3] (setting [8]), 93% (active); in test [3] (at 50.0 µM), 44.9%; in test [4] (setting [7]), 11%; in test [4] (setting [8]), 60%; in test [4] (at 50.0 µM) it was 34.8%. For the same compound, the growth inhibition was 14% in test [5] (setting [7]); 96% (active) in test [5] (setting [8]); 82% (active) in test [5] (at 50.0 µM); 15% in test [6] (setting [7]); 87% (active) in test [6] (setting [8]); 42.4% in test [6] (at 50.0 µM).

Regarding `N#Cc1c(Cl)cc(Cl)n2c1nc1ccccc12`, the growth inhibition in test [1] (setting [7]) is 46%; in test [1] (setting [8]) it was 97% (active); in test [1] (at 50.0 µM) it was 91.2% (active); in test [2] (setting [7]), 29%; in test [2] (setting [8]), 99% (active); in test [2] (at 50.0 µM), 94% (active). Moreover, the growth inhibition in test [3] (setting [7]) is 56%; in test [3] (setting [8]), 100% (active); in test [3] (at 50.0 µM), 93% (active); in test [4] (setting [7]), 43%; in test [4] (setting [8]), 99% (active); in test [4] (at 50.0 µM), 91.7% (active). Also, the growth inhibition in test [5] (setting [7]) was 56%; in test [5] (setting [8]), 99% (active); in test [5] (at 50.0 µM), 91.3% (active); in test [6] (setting [7]), 43%; in test [6] (setting [8]), 97% (active); in test [6] (at 50.0 µM) it was 92.3% (active).

With `CCCCN(CCCC)CC(O)c1cc(-c2ccc(Cl)cc2)nc2c(C)cccc12` (stereo not given), the growth inhibition was 0% in test [1] (setting [7]); 94% (active) in test [1] (setting [8]); 98% (active) in test [1] (at 50.0 µM); 2% in test [2] (setting [7]); 95% (active) in test [2] (setting [8]); 97.3% (active) in test [2] (at 50.0 µM). The growth inhibition in test [3] (setting [7]) was 19%; in test [3] (setting [8]) it was 96% (active); in test [3] (at 50.0 µM), 98.4% (active); in test [4] (setting [7]), -4%; in test [4] (setting [8]), 91% (active); in test [4] (at 50.0 µM) it was 95.8% (active). Moreover, the growth inhibition is -7% in test [5] (setting [7]); 94% (active) in test [5] (setting [8]); 89.8% (active) in test [5] (at 50.0 µM); 7% in test [6] (setting [7]); 95% (active) in test [6] (setting [8]); 95.9% (active) in test [6] (at 50.0 µM).

Regarding `CCCCCN(CCCCC)CC(O)c1cccc2cc(Cl)ccc12` (stereo not given), the growth inhibition in test [1] (setting [7]) was -1%; in test [1] (setting [8]), 98% (active); in test [1] (at 50.0 µM), 99.5% (active); in test [2] (setting [7]), -1%; in test [2] (setting [8]), 98% (active); in test [2] (at 50.0 µM), 99.7% (active). The growth inhibition is 4% in test [3] (setting [7]); 99% (active) in test [3] (setting [8]); 99.6% (active) in test [3] (at 50.0 µM); -4% in test [4] (setting [7]); 99% (active) in test [4] (setting [8]); 99.5% (active) in test [4] (at 50.0 µM). Also, the growth inhibition is 2% in test [5] (setting [7]); 99% (active) in test [5] (setting [8]); 99.5% (active) in test [5] (at 50.0 µM); 0% in test [6] (setting [7]); 99% (active) in test [6] (setting [8]); 99.6% (active) in test [6] (at 50.0 µM).

Consider `COC1OC(CO)C(O)C(OC(=O)c2ccc([N+](=O)[O-])cc2)C1OS(=O)(=O)c1ccc(C)cc1` (stereo not given), for which the growth inhibition in test [1] (setting [7]) is 2%; in test [1] (setting [8]), 0%; in test [1] (at 50.0 µM), 31.8%; in test [2] (setting [7]), -1%; in test [2] (setting [8]) it was 7%; in test [2] (at 50.0 µM) it was -0.1%. In addition, the growth inhibition in test [3] (setting [7]) is -1%; in test [3] (setting [8]), 0%; in test [3] (at 50.0 µM), 18.7%; in test [4] (setting [7]), -1%; in test [4] (setting [8]), -1%; in test [4] (at 50.0 µM) it was -2.5%. The growth inhibition was 2% in test [5] (setting [7]); -2% in test [5] (setting [8]); -0.2% in test [5] (at 50.0 µM); 27% in test [6] (setting [7]); 7% in test [6] (setting [8]); 10.6% in test [6] (at 50.0 µM).

Regarding `COc1ccc(/C(Cl)=C(\C=O)c2ccc(Cl)cc2)cc1OC`, the growth inhibition in test [1] (setting [7]) was 6%; in test [1] (setting [8]) it was 61%; in test [1] (at 50.0 µM), 4.15%; in test [2] (setting [7]), -8%; in test [2] (setting [8]), 35%; in test [2] (at 50.0 µM) it was 13.4%. In addition, the growth inhibition in test [3] (setting [7]) was -17%; in test [3] (setting [8]), 56%; in test [3] (at 50.0 µM), 21.6%; in test [4] (setting [7]), 7%; in test [4] (setting [8]), 49%; in test [4] (at 50.0 µM), 0.1%. Besides, the growth inhibition in test [5] (setting [7]) was 4%; in test [5] (setting [8]) it was 70% (active); in test [5] (at 50.0 µM), 13.6%; in test [6] (setting [7]) it was -5%; in test [6] (setting [8]), 68%; in test [6] (at 50.0 µM) it was 24.1%.
